According to PubChem BioAssay (Tox21):
A number with no mark means an inactive call. Results filed as inconclusive are left out. A call without a number means that no potency is given here. The source made the active and inactive calls. Unless noted, the call rests on the fitted dose curve; in most records, active means well fitted curve in the direction sought with a large enough effect in the repeat runs; inconclusive means weak or mixed curves; inactive means no such curve, though single readings can be large; an effect the other way counts as inactive or inconclusive.

Legend:
[1] = target: Thyrotropin receptor (Homo sapiens) (UniProt P16473); experiment: qHTS assay to identify small molecule agonists of the thyroid stimulating hormone receptor (TSHR) signaling pathway (AID 1224843; calls by dose curve; further: nearly all actives have a fitted effect of over 45% in size)
In short: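 TSHR-HEK293 cells in agonist mode, 30 min room-temperature step, then cAMP measured by competitive HTRF (cAMP-d2 with anti-cAMP cryptate) after 1 h at room temperature. Tested at 15 concentrations in triplicate.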

[2] = qHTS assay to identify small molecule agonists of the hypoxia (HIF-1) signaling pathway - cell viability counter screen (AID 1224844; calls by dose curve; further: nearly all actives have a fitted effect of over 50% in size; further: potency means the concentration at half of the fitted maximal effect)
In short: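 Tox21 10K compounds were added to HRE-bla ME-180 cells (0.5% dialyzed FBS) and incubated 17 hrs at 37C; ATP-based CellTiter-Glo luminescence then reported cell viability in the same wells.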

[3] = qHTS assay to identify small molecule agonists of the hypoxia (HIF-1) signaling pathway (AID 1224846; active means well fitted activation curve with a large enough effect in the signal ratio in the repeat runs, not every such curve was filed as active; the % refers to the signal ratio)
In short: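 Steps: seed ME-180 HRE-bla cells (2,000/well, 0.5% dialyzed FBS); incubate 5 hrs at 37C; pin-transfer compounds or DMSO; incubate 17 hrs; add LiveBLAzer B/G substrate CCF4-AM; measure reporter activation by FRET.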

[4] = qHTS assay to identify small molecule agonists of H2AX - cell viability counter screen (AID 1224847; calls by dose curve; further: top concentration of the series differs between compounds; nearly all actives have a fitted effect of over 30% in size)
In short: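 For this counter screen, overnight-attached CHO-K1 cells received test compounds (15 concentrations, 0.76% DMSO final); 3 hr later at 37C, CellTiter-Glo reagent was added and luminescence recorded after 30 min at room temperature.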

[5] = qHTS assay to identify small molecule antagonists of the estrogen related receptor (ERR) signaling pathway from Tox21 library (AID 1224848); further: nearly all actives have a fitted effect of over 50% in size; further: potency means the concentration at half of the fitted maximal effect
In short: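 ERR reporter cell line (from NTP) seeded 2,000 cells/well, rested 6 h at 37 C/5% CO2, then pin-dosed with compounds in DMSO. After 18 h at 37 C, ONE-Glo added; luminescence read after 30 min at room temperature.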

[6] = qHTS assay to identify small molecule agonists of the estrogen related receptor (ERR) signaling pathway from Tox21 library (AID 1224849; calls by dose curve; further: nearly all actives have a fitted effect of over 15% in size); settings: ERR reporter cell line, ONE-Glo luciferase, 18 h; at 92.4 µM (top of the series) unless noted
In short: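 Agonist signal is luciferase luminescence from an ERR reporter cell line treated 18 h at 37 C with DMSO-dissolved compounds, read 30 min after ONE-Glo addition at room temperature.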

[7] = qHTS RealTime-Glo MT Cell Viability Assay in HepG2 cells - 24 hour (AID 1224867); further: nearly all actives have a fitted effect of over 50% in size
In short: (§1)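 Real-time, nonlytic viability: 600 HepG2 cells/well mixed with NanoLuc enzyme plus prosubstrate; 5 h settle, compound (DMSO) added by pintool; luminescence monitored over 40 h at 37 C.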

[8] = qHTS RealTime-Glo MT Cell Viability Assay in HEK293 cells - 32 hour (AID 1224868); further: top concentration of the series differs between compounds; nearly all actives have a fitted effect of over 50% in size
In short: (§2)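 Cells + reagent dispensed (600 cells/well, HEK293) → 5 h at 37 C/5% CO2 → 23 nL compound in DMSO pinned → 40 h at 37 C → luminescence read at 0, 8, 16, 24, 32, 40 h.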

[9] = A CellTox Green Cytotoxicity Assay to monitor cytotoxicity in HEK293 cells - 0 hour (AID 1224869); further: nearly all actives have a fitted effect of over 50% in size
In short: (§3)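 Cytotoxicity was tracked continuously in HEK293 cells by a DNA-binding dye excluded from viable cells. Compounds were transferred in DMSO 5 h after seeding; fluorescence was recorded at intervals up to 40 h.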

[10] = qHTS RealTime-Glo MT Cell Viability Assay in HepG2 cells - 40 hour (AID 1224870); further: nearly all actives have a fitted effect of over 50% in size
In short: (§4)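 HepG2 cells (600/well) mixed with RealTime-Glo MT reagent, settled 5 h at 37 C/5% CO2 before compound addition. Nonlytic NanoLuc luminescence from viable-cell prosubstrate reduction read repeatedly during 40 h treatment at 37 C.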

[11] = A CellTox Green Cytotoxicity Assay to monitor cytotoxicity in HEK293 cells - 40 hour (AID 1224871); further: nearly all actives have a fitted effect of over 45% in size
In short: as §3

[12] = qHTS RealTime-Glo MT Cell Viability Assay in HEK293 cells - 16 hour (AID 1224872)
In short: as §2

[13] = qHTS RealTime-Glo MT Cell Viability Assay in HepG2 cells - 8 hour (AID 1224873); further: nearly all actives have a fitted effect of over 55% in size
In short: as §4

[14] = qHTS RealTime-Glo MT Cell Viability Assay in HEK293 cells - 40 hour (AID 1224874); settings: RealTime-Glo luminescence; max response: stronger effect = lower value; further: nearly all actives have a fitted effect of over 50% in size
In short: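 Nonlytic bioluminescent viability monitoring. HEK293 at 600 cells/well with reagent; 5 h settle; compound transfer by pintool; plates held at 37 C and read at set time points.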

[15] = A CellTox Green Cytotoxicity Assay to monitor cytotoxicity in HEK293 cells - 24 hour (AID 1224875); further: nearly all actives have a fitted effect of over 45% in size
In short: as §3

[16] = A CellTox Green Cytotoxicity Assay to monitor cytotoxicity in HepG2 cells - 16 hour (AID 1224876); further: nearly all actives have a fitted effect of over 45% in size
In short: (§5)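 Real-time, homogeneous cytotoxicity readout: dead-cell DNA staining by CellTox Green in HepG2 monolayers, fluorescence measured at timed intervals up to 40 h of continuous compound exposure.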

[17] = qHTS RealTime-Glo MT Cell Viability Assay in HepG2 cells - 32 hour (AID 1224877); further: nearly all actives have a fitted effect of over 55% in size
In short: as §1

[18] = A CellTox Green Cytotoxicity Assay to monitor cytotoxicity in HepG2 cells - 24 hour (AID 1224878); further: nearly all actives have a fitted effect of over 45% in size
In short: as §5

[19] = A CellTox Green Cytotoxicity Assay to monitor cytotoxicity in HepG2 cells - 40 hour (AID 1224879); further: nearly all actives have a fitted effect of over 40% in size
In short: as §5

[20] = qHTS assay to identify small molecule agonists of H2AX (AID 1224845; active means well fitted activation curve with a large enough effect in the signal ratio in the repeat runs, not every such curve was filed as active; the % refers to the signal ratio)
In short: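 Wild-type CHO-K1 cells, plated overnight, exposed 3hr at 37C to 15 concentrations (0.76% DMSO final). Lysed, then HTRF anti-pH2AX (S139) cryptate and anti-H2AX-d2 antibodies, 24 hr room temperature; 665/620 nm emission read.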

Sequence of Thyrotropin receptor (Homo sapiens) (P16473 whole entry, looked up): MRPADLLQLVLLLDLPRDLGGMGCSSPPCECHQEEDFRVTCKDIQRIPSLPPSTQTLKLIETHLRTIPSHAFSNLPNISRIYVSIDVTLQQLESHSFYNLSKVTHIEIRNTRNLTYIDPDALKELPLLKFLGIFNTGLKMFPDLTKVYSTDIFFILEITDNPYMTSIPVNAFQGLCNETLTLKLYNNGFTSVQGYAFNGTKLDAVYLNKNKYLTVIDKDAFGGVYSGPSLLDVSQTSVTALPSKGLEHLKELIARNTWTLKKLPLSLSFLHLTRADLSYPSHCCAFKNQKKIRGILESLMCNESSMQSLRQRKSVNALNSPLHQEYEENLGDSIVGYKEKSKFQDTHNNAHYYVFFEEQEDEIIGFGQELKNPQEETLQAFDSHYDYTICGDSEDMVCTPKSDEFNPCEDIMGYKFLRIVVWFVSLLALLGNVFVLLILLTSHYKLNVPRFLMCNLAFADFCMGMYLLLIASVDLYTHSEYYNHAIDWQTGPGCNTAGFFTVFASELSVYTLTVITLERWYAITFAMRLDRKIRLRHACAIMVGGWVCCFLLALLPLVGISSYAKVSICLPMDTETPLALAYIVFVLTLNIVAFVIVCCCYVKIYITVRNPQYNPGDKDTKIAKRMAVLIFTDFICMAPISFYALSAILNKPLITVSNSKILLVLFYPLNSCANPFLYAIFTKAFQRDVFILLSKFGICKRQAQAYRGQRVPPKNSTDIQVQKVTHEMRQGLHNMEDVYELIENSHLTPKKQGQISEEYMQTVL

SMILES	Potency [1]	Potency [2]	outcome [3]	Potency [4]	Potency [5]	activity change, positive = activation [6]	Potency [7]	Potency [8]	Potency [9]	Potency [10]	Potency [11]	Potency [12]	Potency [13]	max response [14] [%]	Potency [15]	Potency [16]	Potency [17]	Potency [18]	Potency [19]	Potency [20]
O=C1c2ccccc2C(=O)C1c1ccc(Br)cc1	inactive	inactive	inactive	inactive	inactive	99.8% [at 42.5 µM] (active)	inactive	inactive	inactive	inactive	inactive	inactive	inactive	-7.99	inactive	inactive	inactive	inactive	inactive	–
CCCCCCCC/C=C\CCCCCCCCO	inactive	inactive	–	inactive	inactive	4.79%	inactive	inactive	–	inactive	inactive	inactive	inactive	–	inactive	inactive	inactive	inactive	inactive	inactive
CC(O)c1ccccc1 (stereo not given)	inactive	inactive	–	inactive	inactive	5.42%	inactive	inactive	inactive	inactive	inactive	inactive	inactive	19.3	inactive	inactive	inactive	inactive	inactive	inactive
Cc1ccco1	inactive	inactive	–	inactive	–	–	inactive	inactive	inactive	inactive	inactive	inactive	inactive	15.4	inactive	inactive	–	inactive	inactive	inactive
C=CCc1ccccc1OCC(O)CNC(C)C (stereo not given)	inactive	inactive	–	inactive	–	–	inactive	inactive	inactive	inactive	inactive	inactive	inactive	-5.29	inactive	inactive	inactive	inactive	inactive	inactive
O[C@@H]1CO[C@H]2[C@@H]1OC[C@@H]2O	inactive	inactive	–	inactive	–	–	inactive	inactive	inactive	inactive	inactive	inactive	inactive	8.95	inactive	inactive	inactive	inactive	inactive	inactive
C=C(C)CCCC(C)CCO (stereo not given)	inactive	inactive	–	inactive	–	–	–	inactive	–	inactive	inactive	inactive	inactive	-17.9	inactive	inactive	–	inactive	inactive	inactive
CC(CO)CO	inactive	inactive	–	inactive	inactive	0.194%	inactive	inactive	inactive	inactive	inactive	inactive	inactive	3.5	inactive	inactive	inactive	inactive	inactive	inactive
Brc1cc(Br)c(Oc2cc(Br)c(Br)cc2Br)cc1Br	inactive	21.3 µM (active)	–	inactive	–	–	–	inactive	inactive	inactive	inactive	inactive	inactive	-1.98	inactive	inactive	inactive	inactive	inactive	inactive
CC(C)(O)c1ccc(CNC(=O)c2cccnc2Oc2ccc3nonc3c2)cc1	inactive	inactive	inactive	inactive	54.5 µM (active)	-39.3%	inactive	–	–	inactive	inactive	–	inactive	–	inactive	inactive	inactive	inactive	inactive	–
OC(CCN1CCCC1)(c1ccccc1)C1CCCCC1 (stereo not given)	inactive	inactive	–	inactive	–	–	–	inactive	inactive	inactive	inactive	inactive	inactive	–	inactive	–	inactive	inactive	inactive	inactive
O=C(O)C[C@H](NC(=O)OCc1ccccc1)C(=O)O	inactive	inactive	–	inactive	–	–	inactive	inactive	inactive	inactive	inactive	inactive	inactive	-0.276	inactive	inactive	inactive	inactive	inactive	inactive
O=C(O)c1cccc(-c2noc(-c3ccccc3F)n2)c1	inactive	inactive	–	–	–	–	–	inactive	inactive	inactive	inactive	inactive	inactive	2.77	inactive	–	inactive	inactive	inactive	inactive
NNC(=O)CP(=O)(c1ccccc1)c1ccccc1	inactive	inactive	–	inactive	–	–	inactive	inactive	inactive	inactive	inactive	inactive	inactive	-3.49	inactive	–	inactive	inactive	inactive	inactive
